Laboratory results: PubChem BioAssay AID1159580 (chemical genetic matrix, 2015)
Hit rate of the full screen: of about 5,500 compounds, about 2,000 (36%) were called active. About 18% were inconclusive and are not listed. Rule as the data show it: active = normalized growth mostly below about 0.91 (no sharp cut-off); inconclusive = no clear call, values can overlap the other calls; inactive = mostly above about 0.92. This is one part of the list.

Test: chemical genetic growth profiling, strain panel (AID 1159580);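 also: tested at 20 µM; growth read once vehicle control cultures reached saturation at 30 °C; 1 = growth at the plate median or of vehicle wells; lower values mean less growth of the strain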
Conditions: S. cerevisiae deletion strains, growth OD

Measured: normalized growth

CCCCC(CC)CN1CN(CC(CC)CCCC)CC(C)(N)C1 (stereo not drawn)
inactive: locus YDL185W, strain tfp1, hits give low values 1.02 | locus YGL078C, strain dbp3, hits give low values 1 | locus YIL125W, strain kgd1, hits give low values 1.01
active: locus YAL013W, strain DEP1, hits give low values 0.14 | locus YAL021C, strain ccr4, hits give low values 0.0639 | locus YAL026C, strain drs2, hits give low values 0.0615 | locus YAL030W, strain snc1, hits give low values 0.0534 | locus YBL061C, strain skt5, hits give low values 0.0552 | locus YBR009C, strain hhf1, hits give low values 0.0618 | locus YBR021W, strain FUR4, hits give low values 0.168 | locus YBR023C, strain chs3, hits give low values 0.0607 | locus YBR171W, strain sec66, hits give low values 0.0721 | locus YBR229C, strain ROT2, hits give low values 0.816 | locus YBR231C, strain swc5, hits give low values 0.0597 | locus YBR279W, strain paf1, hits give low values 0.088 | locus YCL011C, strain gbp2, hits give low values 0.0548 | locus YCL016C, strain dcc1, hits give low values 0.0625 | locus YCL029C, strain bik1, hits give low values 0.573 | locus YCL061C, strain MRC1, hits give low values 0.062 | locus YCL069W, strain vba3, hits give low values 0.0607 | locus YCR088W, strain abp1, hits give low values 0.0577 | locus YDL005C, strain med2, hits give low values 0.0691 | locus YDL035C, strain GPR1, hits give low values 0.329 | locus YDL040C, strain nat1, hits give low values 0.055 | locus YDL074C, strain BRE1, hits give low values 0.228 | locus YDL101C, strain DUN1, hits give low values 0.417 | locus YDL134C, strain PPH21, hits give low values 0.58 | locus YDL192W, strain arf1, hits give low values 0.0997 | locus YDR001C, strain nth1, hits give low values 0.0567 | locus YDR069C, strain doa4, hits give low values 0.0614 | locus YDR101C, strain arx1, hits give low values 0.573 | locus YDR137W, strain rgp1, hits give low values 0.111 | locus YDR150W, strain NUM1, hits give low values 0.801 | locus YDR159W, strain sac3, hits give low values 0.0869 | locus YDR162C, strain NBP2, hits give low values 0.233 | locus YDR195W, strain ref2 0.116 | locus YDR297W, strain sur2, hits give low values 0.0539 | locus YDR318W, strain mcm21, hits give low values 0.471 | locus YDR334W, strain swr1, hits give low values 0.0598 | locus YDR335W, strain msn5, hits give low values 0.0571 | locus YDR388W, hits give low values 0.15 | locus YDR392W, strain spt3, hits give low values 0.0725 | locus YDR502C, strain sam2, hits give low values 0.401 | locus YEL003W, strain gim4, hits give low values 0.0521 | locus YEL037C, strain rad23, hits give low values 0.0554 | locus YEL061C, strain CIN8 (second series), hits give low values 0.0574 | locus YEL061C, strain CIN8, hits give low values 0.472 | locus YER015W, strain faa2, hits give low values 0.0593 | locus YER016W, strain bim1, hits give low values 0.0563 | locus YER110C, hits give low values 0.627 | locus YER111C, strain swi4, hits give low values 0.0661 | locus YER155C, strain BEM2 (second series), hits give low values 0.0846 | locus YER155C, strain BEM2, hits give low values 0.425 | locus YER167W, strain BCK2, hits give low values 0.55 | locus YFR010W, strain ubp6, hits give low values 0.0701 | locus YGL086W, strain mad1, hits give low values 0.283 | locus YGL167C, strain pmr1, hits give low values 0.0684 | locus YGL173C, strain kem1, hits give low values 0.0624 | locus YGL227W, strain vid30, hits give low values 0.0601 | locus YGL240W, strain doc1, hits give low values 0.0704 | locus YGL248W, strain PDE1, hits give low values 0.633 | locus YGL253W, strain hxk2, hits give low values 0.0538 | locus YGR078C, strain PAC10, hits give low values 0.469 | locus YGR135W, strain pre9, hits give low values 0.381 | locus YGR229C, strain SMI1, hits give low values 0.0664 | locus YGR252W, strain gcn5, hits give low values 0.224 | locus YHR013C, strain ard1, hits give low values 0.124 | locus YHR027C, strain rpn1, hits give low values 0.0601 | locus YHR030C, strain SLT2, hits give low values 0.133 | locus YHR079C, strain IRE1 (second series), hits give low values 0.573 | locus YHR094C, strain hxt1, hits give low values 0.911 | locus YHR129C, strain ARP1, hits give low values 0.716 | locus YHR142W, strain chs7, hits give low values 0.077 | locus YHR200W, strain rpn10, hits give low values 0.214 | locus YIL066C, strain RNR3, hits give low values 0.45 | locus YIL073C, strain SPO22, hits give low values 0.364 | locus YIR030C, strain dcg1, hits give low values 0.651 | locus YJL092W, strain hpr5, hits give low values 0.0575 | locus YJL095W, strain BCK1 (second series), hits give low values 0.0537 | locus YJL095W, strain BCK1, hits give low values 0.188 | locus YJL115W, strain asf1, hits give low values 0.068 | locus YJL129C, strain trk1, hits give low values 0.083 | locus YJL134W, strain LCB3, hits give low values 0.918 | locus YJL154C, strain vps35, hits give low values 0.0563 | locus YJL164C, strain tpk1, hits give low values 0.0598 | locus YJL166W, strain qcr8, hits give low values 0.0595 | locus YJL168C, strain set2, hits give low values 0.826 | locus YJL187C, strain SWE1 (second series), hits give low values 0.513
